Consider 24 molecules from PubChem BioAssay (Tox21).

The structures appear in SMILES notation. Inconclusive results are not listed. The source made the active and inactive calls. Unless noted, calls come from the whole dose curve; as a rule, active = well fitted curve in the direction sought with a large enough effect in the repeat runs; inconclusive = weak or mixed curves; inactive = flat fitted curve, though single readings scatter.

Test [1] is described as follows: qHTS assay to test for compound auto fluorescence at 535 nm (green) in HEK293 cells (AID 720680). To be noted: green autofluorescence 485/535 nm; series mostly up to 91.3 µM.
The nature of test [2]: qHTS assay to test for compound auto fluorescence at 460 nm (blue) in HEK293 cell free culture (AID 720681). To be noted: cell-free medium, autofluorescence 405/460 nm (blue); series mostly up to 91.3 µM. A digest of the protocol:
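Compounds were added to cell-free DMEM with 10% FBS and fluorescence read directly. The blue channel used 405 nm excitation and 460 nm emission, with triamterene as the reference fluorophore.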
Background: qHTS replaces the single test concentration by a dilution series.

Test [3] in a line: qHTS assay to test for compound auto fluorescence at 535 nm (green) in HEK293 cell free culture (AID 720682). The note with it: cell-free medium, green autofluorescence 485/535 nm, hits give high values; series mostly up to 91.3 µM. A digest of the protocol: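 Cell-free medium (DMEM, 10% FBS) receives compound or DMSO by pintool. Plate read directly at Ex 485/Em 535 nm. Signal converted to fluorescein equivalency.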

A short description of test [4]: qHTS assay to test for compound auto fluorescence at 590 nm (red) in HEK293 cell free culture (AID 720683). The note with it: cell-free medium autofluorescence, Ex540/Em590 red; series mostly up to 91.3 µM. A digest of the protocol:
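Cell-free wells of DMEM with 10% FBS received compound, and intrinsic fluorescence was read at excitation/emission 540/590 nm. Values expressed as equivalence to Rose Bengal sodium.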

Test [5] can be described thus: qHTS assay to test for compound auto fluorescence at 590 nm (red) in HepG2 cell free culture (AID 720684). The note with it: cell-free medium autofluorescence, red 540/590 nm; series mostly up to 91.3 µM. Put shortly:
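Rose Bengal sodium served as the reference for red signal. Test compounds were dispensed into serum-containing MEM (10% FBS) without cells, and plates were read at 540/590 nm.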

Test [6] is described as follows: qHTS assay to test for compound auto fluorescence at 460 nm (blue) in HepG2 cell free culture (AID 720685). To be noted: Cell-free culture medium, blue autofluorescence 405/460 nm; series mostly up to 91.3 µM. Put shortly: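 Cell-free plates of MEM plus 10% FBS received 23 nL compound or DMSO vehicle; blue-channel (405/460 nm) intensity scored against triamterene as reference fluorophore.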

The nature of test [7]: qHTS assay to test for compound auto fluorescence at 535 nm (green) in HepG2 cell free culture (AID 720686). To be noted: Cell-free medium, green autofluorescence 485/535 nm; series mostly up to 91.3 µM.
Test [8] is described as follows: qHTS assay to test for compound auto fluorescence at 460 nm (blue) in HepG2 cells (AID 720687). The note with it: autofluorescence 405/460 nm, 1 h; series mostly up to 91.3 µM. A digest of the protocol: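 HepG2 cells in MEM with 10% FBS, attached overnight at 37 C, were exposed to compound or DMSO for 1 hr at 37 C, 5% CO2. Blue fluorescence was read at 405/460 nm, with triamterene as reference fluorophore.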

The target of test [9] is Glucocorticoid receptor (Homo sapiens) (UniProt P04150). The test is described as follows: qHTS assay to identify small molecule agonists of the glucocorticoid receptor (GR) signaling pathway (AID 720691; active = well fitted activation curve with a large enough effect in the signal ratio in the repeat runs, not every such curve was filed as active; the % refers to the signal ratio). The note with it: GR-bla HeLa, beta-lactamase reporter ratio, 18 h; series mostly up to 62.4 µM. Put shortly:
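HeLa GR-bla reporter line; cells pre-incubated 4 h, compound in DMSO 18 h at 37 C; LiveBLAzer B/G FRET substrate 2 h RT; fluorescence intensity read-out.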

The target is the same in test [10]. The test is described as follows: qHTS assay to identify small molecule antagonists of the glucocorticoid receptor (GR) signaling pathway (AID 720692; active = well fitted inhibition curve with a large enough effect in the signal ratio in the repeat runs, not every such curve was filed as active; the % refers to the signal ratio; note: potency is the fitted concentration of half-maximal effect). The note with it: GR-bla HeLa, beta-lactamase FRET ratio, dexamethasone-stimulated, 18 h; series mostly up to 58.5 µM. A digest of the protocol:
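Read-out: beta-lactamase FRET substrate fluorescence, 2 h at room temperature, in HeLa cells stably carrying a GRE-driven bla reporter. Compounds were co-incubated with 5 nM dexamethasone agonist (final) for 18 h at 37 C.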

Glucocorticoid receptor (Homo sapiens), sequence (P04150 whole entry, looked up): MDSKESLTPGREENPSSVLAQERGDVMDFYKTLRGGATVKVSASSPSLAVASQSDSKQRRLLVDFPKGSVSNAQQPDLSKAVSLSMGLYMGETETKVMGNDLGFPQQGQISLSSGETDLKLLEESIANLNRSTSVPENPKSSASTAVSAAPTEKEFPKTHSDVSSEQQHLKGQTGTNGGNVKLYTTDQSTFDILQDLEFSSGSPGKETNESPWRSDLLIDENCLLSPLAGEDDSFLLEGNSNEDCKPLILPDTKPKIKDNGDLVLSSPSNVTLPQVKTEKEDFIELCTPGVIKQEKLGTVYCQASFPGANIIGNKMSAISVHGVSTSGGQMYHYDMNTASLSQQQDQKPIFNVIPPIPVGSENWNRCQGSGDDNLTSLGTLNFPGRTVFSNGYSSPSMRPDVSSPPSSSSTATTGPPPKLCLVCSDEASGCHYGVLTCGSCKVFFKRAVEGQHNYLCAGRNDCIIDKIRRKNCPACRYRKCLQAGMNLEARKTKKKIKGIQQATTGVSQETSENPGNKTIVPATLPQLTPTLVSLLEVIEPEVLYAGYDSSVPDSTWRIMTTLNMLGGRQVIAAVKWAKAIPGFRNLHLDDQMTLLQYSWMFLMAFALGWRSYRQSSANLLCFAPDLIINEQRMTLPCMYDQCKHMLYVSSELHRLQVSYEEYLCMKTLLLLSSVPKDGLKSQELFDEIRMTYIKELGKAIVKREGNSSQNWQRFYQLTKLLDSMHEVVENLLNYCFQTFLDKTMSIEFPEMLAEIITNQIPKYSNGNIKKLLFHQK

For `CCOP(=S)(OCC)OC(Cl)C(Cl)(Cl)Cl` (stereo unspecified), the result in test [1], in [3], in test [4], in test [5] and in [7] was inactive. In addition, the Potency result in [2], in [6], in test [8], in test [9] and in [10] was “inactive” each time.

Take `C[C@]12Cc3nonc3C[C@@H]1CC[C@@H]1[C@@H]2CC[C@@]2(C)[C@H]1CC[C@]2(C)O`: the molecule was classed as inactive in [1], in [3], in test [4], in test [5] and in test [7]. Further, the Potency entry in test [2], in [6] and in [8] was “inactive” each time. Further, in test [10], the Potency is 7.56 µM (active).

Consider `O=[N+]([O-])O.O=[N+]([O-])O.[Cd]`, for which the result in test [1], in test [3], in test [4], in test [5] and in test [7] was inactive. The Potency result in test [2], in test [6] and in test [8] was “inactive” in each case. In [10], the Potency was 43.6 µM (active).

As to `CC(C)(C)C(O)/C(=C\c1ccc(Cl)cc1Cl)n1cncn1` (stereo unspecified), the result in [1], in test [3], in test [4], in [5] and in test [7] was inactive. The Potency result in test [2], in test [6], in test [8] and in [9] was “inactive” throughout. Also, the Potency in [10] is 59.3 µM (active).

As for `ClC1=C(Cl)[C@]2(Cl)[C@H]3[C@H]([C@H]4C=C[C@H]3C4)[C@@]1(Cl)C2(Cl)Cl`, the molecule was called inactive in test [1], in [3], in test [4], in test [5] and in [7]. The Potency entry in test [2], in [6], in test [8] and in test [9] was “inactive” each time. In addition, in [10], the Potency was 49 µM (active).

Take `C=CC(=O)OCCCCOC(=O)C=C`: the molecule was classed as inactive in test [1], in [3], in test [4], in test [5] and in test [7]. In addition, the Potency result in test [2], in test [6], in test [8] and in test [9] was “inactive” throughout. Also, the Potency in test [10] is 24.5 µM (active).

`c1ccc(Nc2ccc3ccccc3c2)cc1`: the call in test [1], in test [3], in test [4], in test [5] and in [7] was inactive. The Potency result in test [2], in test [6], in [8] and in test [10] was “inactive” each time.

On to `CN(C)[C@@H]1C(=O)C(C(N)=O)=C(O)[C@@]2(O)C(=O)C3=C(O)c4c(O)ccc(Cl)c4[C@@](C)(O)[C@H]3C[C@@H]12`, for which the result in test [1], in test [3], in [4], in test [5] and in test [7] was inactive. Besides, the Potency result in [2], in [6], in [8], in [9] and in test [10] was “inactive” each time.

Turning to `Cn1cc(C2=C(c3cn(C4CCN(Cc5ccccn5)CC4)c4ccccc34)C(=O)NC2=O)c2ccccc21`, the outcome in test [1], in test [3], in [4], in test [5] and in test [7] was inactive. Besides, the Potency result in test [2], in [6] and in [8] was “inactive” each time. Further, the Potency in [10] is 1.34 µM (active).

On to `O=C(CCCN1CCC2(CC1)C(=O)NCN2c1ccccc1)c1ccc(F)cc1`, for which the result in [1], in test [3], in test [4], in test [5] and in test [7] was inactive. Further, the Potency result in test [2], in test [6], in [8], in test [9] and in [10] was “inactive” each time.

For `CC(C)CCCCCOC(=O)c1ccccc1C(=O)OCCCCCC(C)C`, the outcome in test [1], in test [3], in test [4], in [5] and in test [7] was inactive. For the same molecule, the Potency result in test [2], in test [6], in test [8], in test [9] and in [10] was “inactive” each time.

In the case of `CC(Cc1ccc(C(C)(C)C)cc1)CN1C[C@@H](C)O[C@@H](C)C1` (stereo partly specified), the molecule was classed as inactive in [1], in test [3], in [4], in [5] and in [7]. Moreover, the Potency result in test [2], in [6], in test [8], in [9] and in test [10] was “inactive” each time.

Take `Clc1ccc(C(c2ccc(Cl)cc2)C(Cl)(Cl)Cl)cc1`: the result in [1], in [3], in [4], in [5] and in [7] was inactive. The Potency result in test [2], in test [6] and in test [8] was “inactive” in each case. The Potency in test [10] is 43.6 µM (active).

Regarding `COc1ccc(/C(=C/C(=O)N2CCOCC2)c2ccc(Cl)cc2)cc1OC`, the molecule was called inactive in test [1], in test [3], in test [4], in test [5] and in [7]. Also, the Potency result in test [2], in [6], in [8] and in test [10] was “inactive” throughout.

For the molecule `O=C(O)C1C2CCC(O2)C1C(=O)O` (stereo unspecified), the outcome in test [1], in [3], in [4], in test [5] and in test [7] was inactive. Besides, the Potency entry in [2], in test [6], in test [8], in [9] and in test [10] was “inactive” in each case.

As for `COP(=O)(OC)SCn1c(=O)oc2cc(Cl)cnc21`, the result in test [1], in test [3], in test [4], in test [5] and in [7] was inactive. Further, the Potency entry in test [2], in [6], in [8] and in test [9] was “inactive” each time.

Take `O=C1c2ccccc2C(=O)C1C(=O)C(c1ccccc1)c1ccc(Cl)cc1` (stereo unspecified): the Potency entry in [2], in [6], in test [8] and in test [9] was “inactive” in each case. Further, the outcome in test [3], in [4], in test [5] and in test [7] was inactive. In addition, the Potency in test [10] was 12.3 µM (active).

Regarding `Oc1ccc(C(=C(Cl)Cl)c2ccc(O)cc2)cc1`, the Potency entry in test [2], in test [6] and in test [8] was “inactive” in each case. Also, the result in test [3], in [4], in test [5] and in test [7] was inactive.

For `O=C(O)c1cc[c]([Hg][Cl])cc1`, the Potency result in test [2], in [6], in [8] and in test [10] was “inactive” each time. Also, the result in test [3], in test [4], in test [5] and in test [7] was inactive.

`CC1(C)C(/C=C(\Cl)C(F)(F)F)C1C(=O)OC(C#N)c1cccc(Oc2ccccc2)c1` (stereo unspecified): the Potency entry in test [2], in test [6] and in test [8] was “inactive” each time. Moreover, the molecule was called inactive in test [3], in test [4], in test [5] and in [7].

Take `CN(C)S(=O)(=O)N(SC(F)(Cl)Cl)c1ccccc1`: the Potency result in test [2], in test [6] and in [8] was “inactive” each time. In addition, the molecule was called inactive in test [3], in test [4], in test [5] and in [7].

Regarding `O=[N+]([O-])c1c2ccccc2cc2ccccc12`, the Potency entry in [2], in test [6], in test [8] and in test [9] was “inactive” each time. In addition, the molecule was classed as inactive in test [3], in [4], in test [5] and in test [7].

For the molecule `c1ccc2c(c1)[nH]c1cnccc12`, the Potency result in test [2] and in [6] was “inactive” throughout. Further, the outcome in test [3], in test [4] and in [7] was inactive.

Regarding `CCCSP(=O)(OCC)SCCC`, the Potency result in test [2], in [6] and in test [8] was “inactive” in each case. Further, the outcome in test [3], in [4], in test [5] and in [7] was inactive.
